Assay results as given in PubChem BioAssay AID1259417 (TB Discovery Research, Infectious Disease Research Institute, 2018).
About 760 (69%) of roughly 1,100 compounds were called active. The rule behind the calls is not given here. So high a share suggests a set chosen from earlier hits. Some of the results follow.

Test: M. tuberculosis growth inhibition, HTS (AID 1259417);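 note: bacteria grown with compound for 5 days at 37 °C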
Conditions: stronger effect = higher value, concentration not given here
[1] = M. tuberculosis DsRed fluorescence growth inhibition
[2] = M. tuberculosis growth inhibition

SMILES	inhibition [1]	inhibition [2] [%]
NC(=O)c1c(NC(=O)c2ccc([N+](=O)[O-])s2)sc2c1CCN(Cc1ccccc1)C2	25.9% (inactive)	2.21
O=C(CC12CC3CC(CC(C3)C1)C2)Nc1cccc(Cl)c1	64.1% (active)	34.5
CCOC(=O)COc1ccc2c3c(c(=O)oc2c1)CCCCC3	42.8% (active)	74.2
CCOC(=O)c1cc(CC)sc1NC(=O)c1cc2ccccc2oc1=O	23.7% (active)	60.6
C=CCOC(=O)COc1ccc2c(-c3cc4ccccc4oc3=O)cc(=O)oc2c1	37.7% (active)	60.7
COc1ccc(Cl)c2sc(N(CCCn3ccnc3)C(=O)c3cccs3)nc12	59.9% (active)	61.3
Cc1ccc(NC(=O)C(=O)NNC(=O)c2ccco2)cc1Cl	6.77% (inactive)	7.85
N#CC(=CNc1ccccc1)c1nc2ccccc2[nH]1	34.4% (active)	48.7
CN(C)c1ccc(Nc2nc(-c3ccc(O)cc3O)cs2)cc1	36% (active)	10.8
CCOC(=O)C(C)Oc1ccc2c(-c3ccc(OC)cc3)cc(=O)oc2c1 (stereo not drawn)	56.3% (active)	89
Cc1ccc(NC(=O)CC2COc3ccccc3O2)cc1Cl (stereo not drawn)	2.96% (inactive)	-10.1
Cc1ccc(-n2c(=O)oc3ccc(Cl)cc3c2=O)cc1Cl	100% (active)	101
CCOC(=O)COc1cc(OCC(=O)OCC)c2c(=O)cc(-c3ccccc3)oc2c1	63.7% (active)	71.2
CCCS(=O)(=O)c1nnnn1-c1cccc(OC)c1	101% (active)	100
Cc1ccccc1C(=O)Nc1nnc(-c2ccc(Cl)cc2)o1	83.5% (active)	90.7
O=C(Nc1cccc(Br)c1)c1ccc([N+](=O)[O-])s1	6.23% (inactive)	3.28
Clc1ccc(SCCCn2ccnc2)cc1	100% (active)	99.6
Cc1ccc(C(=O)NCCC2=CCCCC2)cc1I	81.3% (active)	52.7
Cc1ccc(S(=O)(=O)Nc2ccc(NC(=O)Nc3cccc(C(F)(F)F)c3)cc2)cc1	1.5% (inactive)	-12.5
CC(C)C(=O)Nc1nnc(-c2ccc(Br)cc2)o1	23.4% (active)	38.6
C=CCOC(=O)COc1ccc2cc(-c3ccc(OC)cc3)c(=O)oc2c1	97.2% (active)	98.4
Cc1ccc2sc(N(CCCn3ccnc3)C(=O)c3cccs3)nc2c1C	98.3% (active)	99.1
Clc1ccc2c(c1)C1=C(C(c3ccncc3)O2)C(c2ccc(Br)cc2)n2ncnc2N1 (stereo not drawn)	96% (active)	93.9
O=C(Nc1ccc(-c2nc3ccccc3c(=O)o2)cc1)c1ccccc1I	78.1% (active)	85.2
O=C(CCc1ccccc1)Nc1nnc(-c2ccc(Cl)s2)o1	10% (inactive)	26.7
COc1cc(OC)c(-c2nn3c(C4CCCCC4)nnc3s2)cc1OC	3% (inactive)	4.48
COC(=O)COc1ccc2c(=O)c(-c3ccc(Cl)cc3)coc2c1	78.7% (active)	94.8

SMILES	inhibition [1]	inhibition [2] [%]
O=C1c2cccc3cccc(c23)C(=O)N1CCN1CCN(CC(O)COCc2ccc(Cl)cc2)CC1 (stereo not drawn)	-12% (inactive)	-24.9
O=C1C(Cl)=C(Nc2ccccc2O)C(=O)N1c1ccccc1	96% (active)	94.9
Cn1nc([N+](=O)[O-])nc1Sc1ncnn1-c1ccccc1	97.1% (active)	95
CCOc1ccc2ccccc2c1C(=O)Nc1sc(C)c(C)c1C(N)=O	9.82% (inactive)	9.7
Oc1ccc(Br)cc1C1=NNC(c2ccc(F)cc2)C1 (stereo not drawn)	99.5% (active)	100
Cc1ccc(NC(=O)COc2ccc(-n3ccnc3)cc2)cc1Cl	-9.16% (inactive)	-12.4
CC(C)(C)C(=O)/C=C/Nc1ccccc1O	99.2% (active)	98.5
O=C(OCc1ccc(F)cc1)c1ccc2ccccc2n1	3.6% (inactive)	5.51
O=C(Oc1cccc2cccnc12)c1cc2ccccc2oc1=O	99.2% (active)	100
CCOc1ccccc1NC(=O)CSc1nc2ccc(NC(=O)c3ccccc3Cl)cc2s1	-3.22% (inactive)	-11.8
O=C(Nc1nnc(-c2ccccc2)o1)c1ccco1	20.9% (active)	32.7
Cc1cccc(-c2nsc(SCC(=O)NCC3CCCO3)n2)c1 (stereo not drawn)	94.3% (active)	76.8
Cc1ccc(C)c(C(=O)Nc2nnc(-c3cc(C)ccc3C)o2)c1	87.9% (active)	74.7
CS(=O)(=O)Nc1cccc(C2=NN(c3nc(-c4ccccc4)c4cc(Cl)ccc4n3)C(c3ccco3)C2)c1 (stereo not drawn)	7.39% (inactive)	-23.7
CCOc1cc(C(=O)ON=C(N)Cc2ccc(Cl)cc2Cl)cc(OCC)c1OCC	4.39% (inactive)	-6.22
O=C(Nc1nnc(-c2ccco2)o1)c1cccs1	17.8% (active)	40.1
Cc1coc2c1C(=O)C(=O)c1c-2ccc2c1CCCC2(C)C	96.6% (active)	98.4
O=C(Nc1nc(SCc2ccc(F)cc2)ns1)c1cc(F)c(F)cc1Cl	7.63% (inactive)	5.06
CCSc1ccc(C(=O)Nc2nnc(-c3ccco3)o2)cc1	83.8% (active)	91.8
c1ccc2sc(NC3=NCN(Cc4ccc5c(c4)OCO5)CN3)nc2c1	17.9% (active)	69.1
OC(COc1ccc2ccccc2c1)CN1CCCN(CC(O)COc2ccc3ccccc3c2)CC1 (stereo not drawn)	37.5% (active)	79.7
CC1CCCN(c2ccc([N+](=O)[O-])s2)C1 (stereo not drawn)	97.6% (active)	99.3
CCOc1cc(CNC(C)C23CC4CC(CC(C4)C2)C3)cc(Cl)c1OCC(=O)NC(C)(C)C (stereo not drawn)	99.2% (active)	98.2
COc1ccc(-c2nnc(NC(=O)c3ccc(Cl)s3)o2)cc1	75.4% (active)	80.6
CCOC(=O)c1c(NC(=O)c2ccccc2C)sc(C)c1-c1ccc(OC)c(OC)c1	-3.52% (inactive)	-17.9
CCCCOc1ccc(C(=O)Nc2nnc(-c3ccco3)o2)cc1	44.2% (active)	26
O=C(c1cccc([N+](=O)[O-])c1)N1N=C(c2ccc(Br)cc2)CC1(O)C(F)(F)F (stereo not drawn)	5.59% (inactive)	21
